Measured values reported in PubChem BioAssay (NCI).
Where “and” joins values, the source holds several entries; their conditions need not be identical. Equal entries are not always repeated. This is part of a sample that, as a whole, favours compounds with a hit. Of some 83,000 tested, about 20% had one in any assay.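 Cells were grown in 96-well plates and exposed to the test compound at a single concentration for 48 hours; results are reported as percent growth, with values below 10 considered active.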 A number with no mark means an inactive call. Calls of active or inactive are those of the source.

What was measured:
Experiment in all cases: NCI-60 one-dose screen, 48 h (100 = growth as untreated, 0 = no growth, -100 = all killed)
Settings in all cases: 10 µM unless noted
[1] = test system: NCI-H23 lung
[2] = test system: NCI-H226 lung
[3] = test system: NCI-H322M lung
[4] = test system: HOP-62 NSCLC
[5] = test system: HOP-92 NSCLC
[6] = test system: NCI-H522 lung
[7] = test system: A549/ATCC NSCLC
[8] = test system: 786-0 renal
[9] = test system: COLO 205 colon
[10] = test system: DU-145 prostate
[11] = test system: K-562 leukemia
[12] = test system: MALME-3M melanoma
[13] = test system: MDA-MB-231 breast
[14] = test system: RXF 393 renal
[15] = test system: SF-268 CNS
[16] = test system: SF-295 CNS
[17] = test system: SF-539 CNS
[18] = test system: UACC-257 melanoma
[19] = test system: M14 melanoma
[20] = test system: NCI-H460 lung

Row | Structure (SMILES) | growth [1] | growth [2] | growth [3] [%] | growth [4] | growth [5] | growth [6] | growth [7] | growth [8] | growth [9] | growth [10] | growth [11] | growth [12] | growth [13] | growth [14] | growth [15] | growth [16] | growth [17] | growth [18] | growth [19] | growth [20]
1 | O=[N+]([O-])c1cccc(-c2nnc3c(/C=C/c4ccc(F)cc4)nc4ccccc4n23)c1 | 91.7% | 98.6% | 101 | 97.9% | 80% | 81% | 95% | 93.5% | 126% | 98.7% | 87% | 95.7% | 94.6% | 77.2% | 87.5% | 80.8% | 66.9% | 107% | 108% | 
2 | N#CCc1nnc(NC(=O)c2ccc(-n3c(=O)[nH]c4ccccc4c3=O)cc2)s1 | 93% | 106% |  | 101% | 98.1% | 89.3% | 105% | 106% | 105% | 128% | 101% | 95.3% | 95.5% | 112% | 115% | 93.6% | 97.9% | 104% | 108% | 100%
3 | O=C(Nc1ccc(F)cc1)Nc1nc2ccc([N+](=O)[O-])cc2s1 | -11.8% (active) | 1.42% (active) |  | -0.8% (active) | -3.56% (active) | -23.7% (active) | 6.83% (active) | 1.6% (active) | -77.5% (active) | 24.2% | 6.19% (active) | -17.9% (active) | -2.3% (active) | -14.9% (active) | 18% | -46% (active) | 7.13% (active) | -12.8% (active) | -3.58% (active) | -3.01% (active)
4 | NC(=O)c1ccc(-c2ccc3ncnc(N4CCc5cc(F)c(Cl)cc54)c3c2)cn1 | 70.9% | 83.3% |  | 99.9% | 15.4% | 94.1% | 63% | 66.5% | 47.9% | 49.5% | 34.7% | 78.9% | 49.3% | 40.9% | 95.6% | 79.4% | 63% | 110% | 70.2% | 79.6%
5 | Cn1cc(-c2cc(N)n3nc(-c4c[nH]c5ccccc45)cc3n2)c2cc(F)ccc21 | 44.7% | 91.4% |  | -22.1% (active) | 31.3% | -61.8% (active) | 13.7% | -2.12% (active) | -47.4% (active) | 46.2% | 3.57% (active) | 76.8% | -52.2% (active) | 148% | 65.3% | -50.8% (active) | -61.9% (active) | 45.7% | -0.365% (active) | -23.9% (active)
6 | CN(C)CCCNC(=S)Nc1ccc(/C=C/c2ccc(Cl)cc2)cc1 | -89.2% (active) | -20.2% (active) |  | -50.8% (active) | -53.3% (active) | -51.9% (active) | -36% (active) | -37.4% (active) | -58% (active) | -61.8% (active) | 4.54% (active) | -95% (active) | -100% (active) | -25.8% (active) | 0.261% (active) | -51.7% (active) | -68.6% (active) | -79.9% (active) | -63.5% (active) | -35.8% (active)
7 | O=C1Nc2cc(-c3ccc(NS(=O)(=O)c4ccc([N+](=O)[O-])cc4)cc3)ccc2/C1=C/c1ccc[nH]1 | 3.29% (active) | -12.3% (active) |  | 0.132% (active) | -29.9% (active) | -5.99% (active) | -31.9% (active) | -8.24% (active) | -31.8% (active) | -44.9% (active) | 12.6% | -0.842% (active) | 12.3% | -44.3% (active) | 46.6% | -32.7% (active) | -54.4% (active) | 4.04% (active) | -13.9% (active) | 3.96% (active)
8 | Cc1cc(N=C(N)c2ccccc2)ccc1OCCCCCCCCn1ccnc1 | -28% (active) |  | 18.7 | -14.4% (active) | 16.3% |  | 15% | 4.01% (active) |  |  | 12.4% | -77.2% (active) |  |  | -12.2% (active) |  |  | -2.36% (active) | -17.5% (active) | 
9 | C/C(=N/O)c1ccc(NC(=O)CSc2nnc(-c3ccc(-c4nc5ccc(Cl)cc5[nH]4)cc3)o2)cc1 | -59.5% (active) | -39% (active) |  | -82% (active) | -53.4% (active) | -48.6% (active) | -13.3% (active) | -66.1% (active) | 50.3% | -13.6% (active) | 14.9% | -80.8% (active) | -96.5% (active) | -71.5% (active) | 17.6% | -16.4% (active) | -100% (active) | -36.9% (active) | -62.7% (active) | -100% (active)
10 | COc1ccccc1NC(=O)c1ccc(NC(=O)CCl)s1 | -66% (active) | -34.6% (active) |  | 41.9% | -0.226% (active) | -77.3% (active) | -2.86% (active) | -93.4% (active) | 9.16% (active) | 41.1% | -8.7% (active) | -4.74% (active) | -58% (active) | -56.5% (active) | 22.3% | 31.9% | -14.1% (active) | 10.6% | -74.7% (active) | -16% (active)
11 | Cc1ccc(C(C)C)cc1Oc1cccc(-c2c(-c3ccc(C(F)(F)F)cc3)ncn2C2CCNCC2)n1 | -89% (active) | -78.4% (active) |  | -82.7% (active) | -85.8% (active) | -91.2% (active) | -86.8% (active) | -90.8% (active) | -87.5% (active) | -83.5% (active) | -60.7% (active) | -86.6% (active) | -95.7% (active) | -90.3% (active) | -56.6% (active) | -94.2% (active) | -98.2% (active) | -88.4% (active) | -97.2% (active) | -84.3% (active)
12 | COc1cccc(C(N)=Nc2ccc(OCCCCCCCCn3cncn3)cc2)c1 | 9.5% (active) |  | 58.1 | 16.2% | 73.7% |  | 24.6% | 28.4% |  |  | 15.8% | 37.4% |  |  | 27% |  |  | 39.1% | 22.6% | 
13 | COc1ccc(-c2nnc3c(/C=C/c4ccc(Br)cc4)nc4ccccc4n23)cc1 | 29.9% | 96.7% |  | 104% | 35.6% | -79.9% (active) | 75.8% | -41.8% (active) | -53% (active) | 53.6% | 10.6% | -39.4% (active) | 81.9% | -2.19% (active) | 87.4% | 87.4% | 23.8% | 70.9% | -19.8% (active) | 67.6%
14 | CC(=O)Nc1cccc(-n2c(COc3ccc(I)cc3)nc3ccccc32)c1 | 83.5% and 106% | 68.3% and 113% |  | 118% and 120% | 79.9% and 116% | 70.1% and 111% | 101% and 108% | 101% and 109% | 96.9% and 128% | 99.4% and 101% | 67.5% and 104% | 86.9% and 106% | 70.7% and 109% | 80.7% and 107% | 81% and 99.1% | 79.1% and 101% | 84.5% and 107% | 112% and 106% | 102% and 115% | 103% and 112%
15 | COc1ccc(-c2cc(-c3cc(C(C)C)c(O)cc3C)nn2-c2ccc(S(N)(=O)=O)cc2)cc1 | 41.5% | 78.6% |  | 51.5% | 45.4% | 6.99% (active) | 40.4% | 25.5% | 122% | 16.2% | 13.6% | 60.1% | 27.9% | 26.7% | 47.2% | 19.8% | -28% (active) | 60.5% | 42.8% | 33.8%
